Where “and” joins values, the source holds several entries; their conditions need not be identical. Equal entries are not always repeated. Calls of active or inactive are those of the source.
Experiments:
[1] = binders of probe aFSTL3 on microarray, primary screen, stem cell growth factor project, biochemical, small-molecule microarray, fluorescence 635/667 (AID 1064); details: higher = more signal;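 note: measures binding of the biotinylated anti-FSTL3 antibody to printed compounds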
[2] = binders from COS7 lysate, DM2A8 probe, primary screen, torsin A project, cell lysate, small-molecule microarray, fluorescence 635/667 (AID 1065); details: higher = more signal, COS7 lysate expressing mutant human TOR1A
[3] = binders of probe aFGF2 on microarray, primary screen, stem cell growth factor project, biochemical, small-molecule microarray, fluorescence 635/667 (AID 1067); details: higher = more signal;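 note: measures binding of biotinylated aFGF2 protein to printed compounds on slides; z-score merges feature fluorescence and signal-to-noise across triplicate slides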
[4] = binders of probe aFGF10 on microarray, primary screen, stem cell growth factor project, biochemical, small-molecule microarray, fluorescence 635/667 (AID 1071); details: higher = more signal;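 note: score merges 667 nm spot intensity and signal to noise from triplicate slides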
[5] = target: Neurogenic locus notch homolog protein 2 (Homo sapiens) (UniProt Q04721); experiment: Notch2 binders on small-molecule microarrays, primary screen, biochemical, small-molecule microarray, 635 nm fluorescence, stem cell growth factors (AID 1073); details: Notch2 binding, higher = more signal
Sequence of Neurogenic locus notch homolog protein 2 (Homo sapiens) (Q04721 whole entry, looked up, canonical isoform): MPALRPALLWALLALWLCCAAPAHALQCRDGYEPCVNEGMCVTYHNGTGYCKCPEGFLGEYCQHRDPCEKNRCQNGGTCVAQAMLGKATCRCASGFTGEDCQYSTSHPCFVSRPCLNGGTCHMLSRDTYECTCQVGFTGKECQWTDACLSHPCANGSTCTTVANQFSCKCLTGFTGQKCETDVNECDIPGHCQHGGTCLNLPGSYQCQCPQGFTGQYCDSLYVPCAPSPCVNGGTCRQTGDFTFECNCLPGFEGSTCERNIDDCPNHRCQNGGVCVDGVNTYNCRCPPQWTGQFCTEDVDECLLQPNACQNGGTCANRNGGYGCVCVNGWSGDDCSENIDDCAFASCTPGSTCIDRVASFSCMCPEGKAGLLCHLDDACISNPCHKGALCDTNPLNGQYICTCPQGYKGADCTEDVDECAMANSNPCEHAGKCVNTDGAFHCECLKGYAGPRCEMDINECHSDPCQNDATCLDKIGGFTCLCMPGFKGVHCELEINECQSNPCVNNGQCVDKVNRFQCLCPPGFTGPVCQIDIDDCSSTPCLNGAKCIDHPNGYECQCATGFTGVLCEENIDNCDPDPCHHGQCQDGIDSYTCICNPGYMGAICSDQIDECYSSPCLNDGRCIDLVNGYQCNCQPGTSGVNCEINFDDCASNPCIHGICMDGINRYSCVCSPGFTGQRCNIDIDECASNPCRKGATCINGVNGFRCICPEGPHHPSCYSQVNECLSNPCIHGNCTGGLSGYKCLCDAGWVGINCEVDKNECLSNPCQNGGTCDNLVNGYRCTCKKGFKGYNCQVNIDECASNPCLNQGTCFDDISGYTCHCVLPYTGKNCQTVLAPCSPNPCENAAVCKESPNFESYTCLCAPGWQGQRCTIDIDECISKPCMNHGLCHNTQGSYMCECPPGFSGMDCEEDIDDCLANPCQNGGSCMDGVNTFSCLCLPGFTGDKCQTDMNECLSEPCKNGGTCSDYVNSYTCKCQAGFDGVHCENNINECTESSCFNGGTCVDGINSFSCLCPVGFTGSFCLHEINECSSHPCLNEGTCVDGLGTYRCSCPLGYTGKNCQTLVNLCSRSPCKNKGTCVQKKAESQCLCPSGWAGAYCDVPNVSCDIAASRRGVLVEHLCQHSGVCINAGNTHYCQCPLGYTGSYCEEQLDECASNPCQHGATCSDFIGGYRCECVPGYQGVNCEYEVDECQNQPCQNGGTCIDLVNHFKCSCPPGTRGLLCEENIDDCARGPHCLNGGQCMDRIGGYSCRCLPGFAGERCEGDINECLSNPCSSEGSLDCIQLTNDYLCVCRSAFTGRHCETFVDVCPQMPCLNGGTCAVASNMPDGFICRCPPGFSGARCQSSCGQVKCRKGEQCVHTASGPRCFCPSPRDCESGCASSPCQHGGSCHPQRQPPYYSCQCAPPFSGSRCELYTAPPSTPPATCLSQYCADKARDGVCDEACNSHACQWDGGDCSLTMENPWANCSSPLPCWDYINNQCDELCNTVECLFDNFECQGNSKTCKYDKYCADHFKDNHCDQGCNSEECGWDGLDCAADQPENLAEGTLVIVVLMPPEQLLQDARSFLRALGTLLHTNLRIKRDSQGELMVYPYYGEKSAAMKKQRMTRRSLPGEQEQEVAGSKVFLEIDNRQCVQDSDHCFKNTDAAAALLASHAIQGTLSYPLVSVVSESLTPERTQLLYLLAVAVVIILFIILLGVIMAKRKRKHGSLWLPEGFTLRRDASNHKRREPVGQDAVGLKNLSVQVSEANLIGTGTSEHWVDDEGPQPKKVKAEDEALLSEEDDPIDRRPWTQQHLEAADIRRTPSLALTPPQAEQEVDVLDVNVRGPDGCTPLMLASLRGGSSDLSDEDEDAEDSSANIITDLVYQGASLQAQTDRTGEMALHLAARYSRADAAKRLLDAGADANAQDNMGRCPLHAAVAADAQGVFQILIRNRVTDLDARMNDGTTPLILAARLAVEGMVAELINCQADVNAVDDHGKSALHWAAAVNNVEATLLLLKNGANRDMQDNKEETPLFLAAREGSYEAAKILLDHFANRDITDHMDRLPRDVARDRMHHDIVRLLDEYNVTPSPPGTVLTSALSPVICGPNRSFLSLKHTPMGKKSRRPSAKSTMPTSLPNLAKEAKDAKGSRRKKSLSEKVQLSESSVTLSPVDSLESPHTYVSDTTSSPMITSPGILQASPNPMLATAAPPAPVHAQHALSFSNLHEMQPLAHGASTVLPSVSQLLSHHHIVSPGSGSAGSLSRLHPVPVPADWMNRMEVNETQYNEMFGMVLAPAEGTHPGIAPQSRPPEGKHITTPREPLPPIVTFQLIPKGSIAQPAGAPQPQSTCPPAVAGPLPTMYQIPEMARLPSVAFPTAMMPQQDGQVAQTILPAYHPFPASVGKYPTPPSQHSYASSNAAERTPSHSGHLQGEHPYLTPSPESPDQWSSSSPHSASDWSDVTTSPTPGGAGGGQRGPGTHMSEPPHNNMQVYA

[6] = target: Pro-neuregulin-1, membrane-bound isoform (Homo sapiens) (UniProt Q02297); experiment: NRG1 binders on small-molecule microarrays, primary screen, psychiatric disease protein project, biochemical, small-molecule microarray, fluorescence 635/667 (AID 1075); details: NRG1 binding, 635 nm fluorescence, higher = more signal;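 note: score combines 667 nm spot fluorescence with signal to noise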
Sequence of Pro-neuregulin-1, membrane-bound isoform (Homo sapiens) (Q02297 whole entry, looked up, the tested form may be a part, canonical isoform): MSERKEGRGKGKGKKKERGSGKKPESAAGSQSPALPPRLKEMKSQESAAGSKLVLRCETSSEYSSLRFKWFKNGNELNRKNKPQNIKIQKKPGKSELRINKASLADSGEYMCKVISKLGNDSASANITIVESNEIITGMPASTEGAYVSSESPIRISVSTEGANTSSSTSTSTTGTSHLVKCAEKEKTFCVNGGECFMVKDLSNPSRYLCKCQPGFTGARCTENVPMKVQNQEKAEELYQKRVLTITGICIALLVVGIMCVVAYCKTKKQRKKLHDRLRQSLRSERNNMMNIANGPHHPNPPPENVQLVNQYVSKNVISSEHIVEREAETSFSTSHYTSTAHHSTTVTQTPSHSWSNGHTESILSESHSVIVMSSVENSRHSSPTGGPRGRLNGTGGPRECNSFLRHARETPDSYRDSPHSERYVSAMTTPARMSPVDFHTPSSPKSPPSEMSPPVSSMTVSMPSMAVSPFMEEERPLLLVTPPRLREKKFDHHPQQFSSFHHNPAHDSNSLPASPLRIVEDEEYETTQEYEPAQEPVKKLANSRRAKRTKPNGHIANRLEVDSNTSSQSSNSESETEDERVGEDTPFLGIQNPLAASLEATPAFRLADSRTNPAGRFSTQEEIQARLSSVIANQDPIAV

[7] = tested on: Neuregulin-1 EGF-like domain; experiment: binders of neuregulin-1 EGF-like domain, primary screen, biochemical, small-molecule microarray, 635 nm fluorescence (AID 1081); details: small-molecule microarray binding, higher = more signal;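 note: binding of the protein to compounds printed on small-molecule microarray slides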
[8] = FRG1 promoter luciferase signal modulators, primary screen, FRG1 inhibition for FSHD, cell-based, C2C12 myotubes, firefly/Renilla luciferase, luminescence (AID 1084); details: higher = more signal, called active from +8 up or from −8 down
[9] = binders of probe aFST on microarray, primary screen, stem cell growth factor project, biochemical, small-molecule microarray, fluorescence 635/667 (AID 1086); details: higher = more signal;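 note: score merges 667 nm fluorescence with signal-to-noise of each printed compound spot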
[10] = binders of probe aHhip on microarray, primary screen, stem cell growth factor project, biochemical, small-molecule microarray, fluorescence 635/667 (AID 1087); details: higher = more signal;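 note: score merges spot fluorescence at 667nm with spot signal to noise ratio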

SMILES	composite z-score [1]	composite z-score [2]	composite z-score [3]	composite z-score [4]	composite z-score [5]	composite z-score [6]	composite z-score [7]	z-score [8]	composite z-score [9]	composite z-score [10]
CCOC(=O)C[C@H]1[C@H](OC(=O)c2ccccc2-c2ccccc2)[C@@H](NC(=O)Cc2ccc(OC)cc2)c2cc(OCCCO)ccc2N1C(=O)c1ccc2ccccc2n1	-0.21 and 0.27	0.266 and 0.395	-0.0781 and 0.16	0.27 and 0.319	0.305 and 0.361	0.147 and 0.653	-0.529 and 0.0101	-0.0725 (inactive) and 0.266 (inactive)	0.442 and 0.575	-0.0645 and -0.0672
C=CCN(Cc1ccccc1)C(=O)C1N(c2c(Cl)cccc2CO)C(=O)C2C(C(=O)O)C3C=CC21O3 (stereo not given)	1.77 and 1.95	-1.28 and -0.799	-0.176 and -0.166	-1.74 and -0.702	-2.4 and -2.37	-1.18 and -0.797	-0.822 and -0.464	-1.05 (inactive) and 1.16 (inactive)	-0.877 and -0.563	-0.418 and -0.137
CCN1C(=O)[C@H]2[C@H]3[C@H](O)[C@H](O)CC(=NOC)[C@@H]3CC[C@H]2C1=O	0.206	-0.604	-0.1	0.369	-0.422	-0.319	-0.817	-0.898 (inactive)	-0.221	0.0024
CCOC(=O)[C@H](Cc1ccccc1)NC(=O)CCC1CC(OC(=O)NCc2cccc3ccccc23)CC2(CCCC(COC(=O)NCCCN3CCCC3=O)O2)O1 (stereo not given in full)	-0.511	0.221	-0.107	0.122	1.1	0.412	0.783	-0.81 (inactive)	0.249	-0.0994
C[N+](C)(C)CCCCCCNC(=O)[C@H]1C[C@H]2C(=O)N[C@@H](CCCC[N+](C)(C)C)C(=O)N2[C@H]1c1cccc(OCCO)c1	-0.54 and 1.52	0.5 and 0.444	-0.0546 and 0.0108	-0.232 and 0.0517	-0.004 and -0.276	0.55 and -0.353	1.2 and 1.47	3.98 (inactive) and 3.53 (inactive)	0.469 and 0.696	-0.293 and 0.535
C=CCN(CCCCC)C(=O)C1N(c2ccc(CCO)cc2)C(=O)C2C(C(=O)O)C3C=CC21O3 (stereo not given)	-0.152 and 0.561	-0.875 and -0.415	-0.154 and -0.179	-0.808 and -0.367	-2.12 and -2.03	-0.638 and -0.72	-0.465 and -0.307	1.51 (inactive) and 1.3 (inactive)	-0.623 and -0.681	-0.4 and -0.175
C=CCN(CCCC)C(=O)C(c1cccs1)N(CCOCCO)C(=O)/C=C\C(=O)O (stereo not given)	0.673 and -0.0069	0.878 and 0.902	-0.208 and -0.23	-1.36 and 0.428	-1.8 and -0.746	1.34 and 0.823	0.903 and 0.941	-1.65 (inactive) and -0.784 (inactive)	-0.496 and -0.114	-0.134 and -0.236
Cc1ccc(S(=O)(=O)N[C@@H]2COC(=O)CC=C[C@@H](C)[C@@H]3C=C[C@H](O)[C@@H](COC(=O)CC=C[C@H]2C)O3)cc1	-0.534 and -0.776	1.1 and 0.792	-0.131 and -0.175	0.0127 and 0.11	-0.557 and 0.111	-0.22 and -0.195	0.0077 and 0.324	0.132 (inactive) and 0.646 (inactive)	0.101 and 0.0406	0.0243 and -0.26
C[C@@]1([C@@H](NC(=O)Cc2ccccc2)c2ccc(-c3ccccc3)cc2)C[C@H]1C1CCCCC1	1.12 and 2.03 and -0.0771	0.528 and 0.149 and 0.36	0.611 and 0.674 and -0.218	0.602 and 0.59 and 0.392	0.866 and 0.815 and 0.536	1.41 and 0.96 and 0.841	0.911 and 0.56 and 0.909	-1.2 (inactive) and -0.806 (inactive) and 1.29 (inactive)	0.57 and 2.41 and 1.59	0.319 and 2.76 and -0.609
COC(=O)C1=C(C)N(Cc2ccccc2)C2=C(C(C)=O)[C@H](c3ccccc3)[C@@](O)(C(=O)OC)C(=O)N2[C@@H]1c1ccccc1	-0.449 and -0.481	0.468 and -0.61	-0.129 and -0.139	0.778 and -0.338	0.691 and 0.083	0.595 and -0.445	1.18 and -1.44	-2.61 (inactive) and -1.77 (inactive)	0.277 and -0.201	0.0515 and -0.281
C=CC[C@@H](O)c1ccc(O)c2ccccc12	0.16 and -0.247	0.571 and 0.234	-0.0422 and -0.0676	0.184 and 0.262	0.116 and 0.328	0.66 and 0.282	1.18 and 1.26	0.0604 (inactive) and 1.27 (inactive)	0.42 and 0.0926	0.72 and -0.0237
C=CCN(C(=O)C(c1cccs1)N(C(=O)/C=C\C(=O)O)c1c(Cl)cccc1CO)C(C)(C)C (stereo not given)	1.49 and 1.64	-1.2 and -1.76	-0.232 and -0.235	-1.69 and -1.27	-1.86 and -2.21	-0.732 and -1.05	-0.301 and -0.512	1.06 (inactive) and 1.34 (inactive)	-0.791 and -0.727	0.228 and -0.554
COC(=O)[C@@]1(Cc2ccc(F)cc2)[C@H]2c3cc(C(=O)N4CCCC4)n(Cc4c(CO)[nH]cc(C)c4=O)c3C[C@H]2CN1C(=O)c1ccccc1	1.8 and 0.692	-0.101 and -1.02	0.775 and -0.0485	1.22 and 0.774	1.43 and 1.42	1.92 and 1.21	1.31 and 1.1	1.78 (inactive) and -0.112 (inactive)	1.54 and 0.659	1.42 and 0.314
C=CCN(C(=O)C1N(C(C)(C)CO)C(=O)C2C(C(=O)O)C3C=CC21O3)C(C)(C)C (stereo not given)	0.974 and 1.67	-1.54 and -0.705	-0.232 and -0.112	-1.48 and 0.207	-2.19 and -1.87	-0.396 and 0.389	0.154 and 1.46	0.198 (inactive) and -0.0048 (inactive)	-1.37 and -1.24	-0.427 and -0.0994
O=c1n(-c2ccccc2)c(=O)n2n1CC[C@@H]1C(=NOC[C@@H](O)COCc3ccco3)[C@H]3O[C@H]3[C@@H](O)[C@@H]12	-0.538 and -0.609	1.27 and 1.24	-0.209 and -0.258	0.265 and -0.486	-0.0496 and 0.156	-0.498 and -0.0731	0.874 and -0.672	0.193 (inactive) and -0.52 (inactive)	0.0872 and 0.231	-0.0994 and -0.069
Cc1cc2c(nc1C)CCCN2CC(O)CN1CCCc2nc(-c3ccc(Br)cc3)ccc21 (stereo not given)	0.738 and 1.41	0.694 and 0.644	0.115 and 0.363	0.902 and 0.602	1.15 and 1.39	1.56 and 1.11	1.16 and 1.11	4.83 (inactive) and 2.39 (inactive)	0.916 and 0.891	0.968 and 2.11

Reference: PubChem BioAssay
